Screens: PubChem BioAssay, National Center for Advancing Translational Sciences (NCATS)
FLuc counter: firefly luciferase modulation, counter-screen for miR-21 project. AID 588342. 6.9% of 360,000 active. purified FLuc, Km substrates, luminescence inhibition. Potency, µM (titrated, usually from 57.5 µM), for inactives: at the top dose activity change, negative = inhibition, hits mostly inhibitors. P08659;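 also: plate controls were vehicle for no effect and reference inhibitor for full effect; nearly all actives have a fitted effect of over 55% in size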
Target sequence (P08659 whole entry, looked up): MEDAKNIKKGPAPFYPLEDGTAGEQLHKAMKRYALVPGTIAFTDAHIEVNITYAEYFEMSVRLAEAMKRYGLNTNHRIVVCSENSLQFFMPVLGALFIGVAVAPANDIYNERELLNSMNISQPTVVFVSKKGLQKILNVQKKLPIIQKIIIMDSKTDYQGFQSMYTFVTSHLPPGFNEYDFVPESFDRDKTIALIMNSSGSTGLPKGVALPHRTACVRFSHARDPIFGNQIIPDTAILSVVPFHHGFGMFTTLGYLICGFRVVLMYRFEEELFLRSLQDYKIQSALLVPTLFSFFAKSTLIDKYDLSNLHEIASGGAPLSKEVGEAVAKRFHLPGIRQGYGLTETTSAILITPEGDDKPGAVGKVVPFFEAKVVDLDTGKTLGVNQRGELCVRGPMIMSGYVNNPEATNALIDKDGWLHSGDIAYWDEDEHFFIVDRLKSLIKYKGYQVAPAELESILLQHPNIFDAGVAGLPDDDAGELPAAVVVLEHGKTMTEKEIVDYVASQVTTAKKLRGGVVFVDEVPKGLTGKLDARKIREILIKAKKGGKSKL
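Purified P. pyralis luciferase (10nM final) with 10uM D-luciferin and 10uM ATP (Km levels) in 50mM Tris acetate pH 7.5, 10mM Mg acetate, 0.01% Tween-20, 0.05% BSA; qHTS 6-point titration, ~60 µM downward; luminescence read.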
SMN2 splice enh: enhancers of SMN2 splice variant expression; HEK293 SMN2-luciferase splicing reporter, luminescence, 30-36 h; 2.8% of 210,000 active; Potency, µM (titrated, usually from 46.1 µM), for inactives: at the highest dose activity change, positive = activation, usual class: activators; AID 1458; also: % of control where 0% means no effect; nearly all actives have a fitted effect of over 55% in size
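qHTS luciferase splicing reporter: luminescence rises when SMN2 exon 7 is included in transfected HEK293 cells. Compound exposure lasted 30-36 h at 37C, with 4.5 mM final sodium butyrate as control, followed by a ONE-Glo read.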
Rab9 prom act: activators of Rab9 promoter; 2.8% of 320,000 active; Huh7 Rab9 promoter-luciferase reporter, luminescence, 24 h; Potency, µM (top dose mostly 9.22 µM), inactives show top-dose activation, negative = inhibition, hits mostly activators; also: % of control where 0% means no effect; nearly all actives have a fitted effect of over 60% in size
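Luminescence from Amplite-detected luciferase (10 minutes, ambient) reports Rab9 promoter activation. Before that, stable Rab9-luciferase Huh7 cells (1500/well, reduced-serum OP-MEM I plus 10% FBS) were exposed to compound for 24 hours at 37C.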
NPC1 prom act: activates the NPC1 promoter; Huh7 NPC1 promoter luciferase reporter, 24 h; Potency, µM (series often up to 9.22 µM), for the others: at the highest dose activation, most hits filed as activators; 2.4% of 320,000 active; AID 485313; also: % of control where 0% means no effect; nearly all actives have a fitted effect of over 60% in size
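Readout is luciferase luminescence, reflecting NPC1 promoter activation in stably transfected Huh7 cells after 24 h compound exposure at 37 °C in reduced-serum medium with 10% FBS.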
ELG1 DNA repair: ELG1-dependent DNA repair inhibition | HEK293T ELG1-luciferase reporter, luminescence, 16 h; DNA damage induced by 5-fluorouridine | 2.3% of 330,000 active | AID 504467 | Potency, µM (series often up to 46.1 µM), inactives show top-dose activity change, negative = inhibition, usual class: inhibitors; also: % is scaled to controls: 0 for no effect and ±100 for the full control effect; nearly all actives have a fitted effect of over 55% in size
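In this reporter screen, reduction of luminescence relative to DMSO vehicle indicated activity. Compounds and 5-fluorouridine were added together to 2,000 cells per well, incubated for 16 hr at 37 °C, then developed with ONE-Glo.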
ELG1 genotox: inducers of genotoxicity in HEK293T ELG1-luciferase cells | 1.3% of 330,000 active | AID 504466 | Potency, µM (highest dose often 46 µM), for the others: top-dose activity change, positive = activation, actives largely listed as activators | HEK293T ELG1-luciferase reporter, luminescence, 16 h; also: % of control where 0% means no effect; nearly all actives have a fitted effect of over 60% in size
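16 hr compound incubation (37 °C, 5% CO2) of HEK293T cells carrying luciferase-tagged ELG1; luciferase then measured by ONE-Glo luminescence after 30 min at RT.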
* = called active by the depositor; u = inconclusive; x = no result shown; [ ] = another dose, or the depositor's remark. The list is not random: actives were taken first. Their share in the collection is about 9.3%. Calls follow the shape of the dose curve; as a rule, active = well fitted curve in the direction sought with a large enough effect; inconclusive = small, poorly fitted or top-dose-only effect, or another doubt; inactive = no such curve, though single readings can be large; an effect the other way counts as inactive or inconclusive. Potency is read from the fitted curve at half-maximal effect.

SMILES	FLuc counter	SMN2 splice enh	Rab9 prom act	NPC1 prom act	ELG1 DNA repair	ELG1 genotox
CN(C)/C=C1\C(=O)N(c2ccc([N+](=O)[O-])cc2)N=C1c1ccccc1	u	u	5.6µM*	u	u	9.2µM*
COc1cccc(-c2cc(C(F)(F)F)n3ncc(C(=O)O)c3n2)c1	2%	-8%	-6%	-4%	-3%	-4%
O=C(N/N=C/C(Cl)=C/c1ccc([N+](=O)[O-])cc1)C(=O)Nc1cccc(C(=O)O)c1	24µM*	x	u	u	u	u
Cn1c(=O)c2ncn(CC(=O)Nc3cccc(-c4nc5ccccc5s4)c3)c2n(C)c1=O	3.8µM*	-20%	u	3.2µM*	u	3%
O=C(Nc1nc2ccccc2[nH]1)c1ccc(F)cc1	1.1µM*	14µM*	0.32µM*	0.45µM*	u	u
CC(C)CC1(C(=O)NCCc2c[nH]c3ccccc23)C=CCN1C(=O)c1ccccc1 (centres undefined)	-16%	-11%	-4%	-4%	5%	2%
O=C(O)CN1C(=O)/C(=C/C=C/c2ccccc2)SC1=S	2.7µM*	4%	63%	u	8%	0%
Cc1ccc(-n2ncc(C(=O)NCCN3CCc4ccccc4C3)c2C2CCN(C(=O)OC(C)(C)C)CC2)cc1C	-7%	x	x	x	x	x
CCC(=O)N1COC[C@@H]1Cc1ccccc1	-8%	2%	-3%	-1%	-5%	-2%
Cc1nc(N)sc1-c1csc(Nc2ncccn2)n1	3µM*	5.6µM*	0.56µM*	u	u	23µM*
CCCN1CCN(CCCNC(=O)C2CCCN(c3nc4ccc(OCC)cc4s3)C2)CC1 (centres undefined)	2%	10%	-12%	-2%	5%	1%
Cc1cc(-c2nnc(CCC(=O)N(C)CCc3ccccc3)o2)no1	u	x	9%	-3%	u	u
O=C(OCC(=O)N1CCN(c2ccccc2)CC1)c1cccc([N+](=O)[O-])c1	8%	x	-1%	-4%	-1%	1%
CC(=O)NCC(=O)OCC(=O)Nc1nc(-c2ccccc2)cs1	-14%	u	30%	16%	u	u
COc1ccc(F)cc1CN1CCN(CC(=O)Nc2ccccc2C(=O)NC2CC2)CC1	8%	x	-7%	1%	10µM*	-9%
CC(C)Oc1ccc(CNC(=O)c2ccc3c(c2)nc2n3CCOC2)cc1	-1%	x	x	x	x	x
Cc1ccc2cccc(NC(=O)c3ccc(-c4cc(Cl)ccc4Cl)o3)c2n1	-1%	5%	x	x	x	x
CCOc1ccccc1/C=C/c1nc2ccccc2[nH]c1=O	-10%	x	4µM*	3.2µM*	-1%	5%
CCOc1ccc(C(=O)C(CCC(CN(C)C)C(=O)c2ccc(OCC)cc2)CN(C)C)cc1 (centres undefined)	3%	-107%	-34%	-22%	u	-16%
CC(C)(C)NC(=O)c1cccc(NC(=O)c2cccc(O)c2)c1	u	18%	3%	18%	u	9%
COc1ccc(-c2csc(NC(=O)CCCc3nc4ccccc4c(=O)[nH]3)n2)cc1OC	u	x	-1%	-1%	u	-20%
O=C(NC1CCCC1)c1ccc2nc(-c3ccco3)c(-c3ccco3)nc2c1	13µM*	x	7%	0%	u	-4%
S=C(NCCN1CCOCC1)N/N=C/c1c2ccccc2cc2ccccc12	-9%	2%	2%	8%	u	-19%
O=C(Nc1ccc2oc(-c3ccccc3)nc2c1)c1cccs1	3.8µM*	3.2µM*	2.5µM*	4µM*	u	u
Cc1ccc(CNC(=O)Nc2ccccc2)cc1	12µM*	16µM*	2.5µM*	u	u	9.2µM*
SMILES	FLuc counter	SMN2 splice enh	Rab9 prom act	NPC1 prom act	ELG1 DNA repair	ELG1 genotox
Cc1cccc(C(=O)OCC(=O)c2ccc3c(c2)OCO3)c1O	0.38µM*	x	1.4µM*	0.45µM*	u	2.6µM*
Cc1ccc2[nH]c(=O)c(CN(CCCO)S(=O)(=O)c3cccc4nsnc34)cc2c1	4%	-16%	-2%	-1%	u	4%
CCOc1ccc(C(=O)O/N=C(\N)c2ccc([N+](=O)[O-])cc2)cc1OCC	0%	12%	12%	-3%	3%	1%
CCOc1ccc(-c2nc(S(=O)(=O)c3ccccc3)c(N3CCOCC3)o2)cc1	0%	-12%	-2%	-7%	1%	0%
COc1ccccc1/C=N\N=C(\N)c1ccccn1	6.7µM*	16µM*	2.2µM*	u	u	u
O=C(OCC(=O)C12CC3CC(CC(C3)C1)C2)c1ccccn1	u	x	4%	3%	13%	2%
Cc1ccc(CNc2ccc(-c3nc(-c4ccccn4)no3)cc2[N+](=O)[O-])cc1	-17%	x	x	x	x	x
COc1ccc(NC(=O)N(Cc2cc3cc(C)ccc3[nH]c2=O)CC2CCCO2)cc1 (centres undefined)	2%	x	-6%	3%	u	-4%
Cn1nnnc1SCc1ccc(C(=O)Nc2nccs2)cc1	15µM*	11µM*	u	30%	u	u
CCOC(=O)c1csc(Nc2nc3ccc(F)cc3s2)n1	-16%	-21%	23%	14%	u	1%
Cc1sc(NC(=O)c2cccs2)nc1-c1ccccc1	11µM*	x	u	25%	u	1%
O=C(NCC12CC3CC(CC(C3)C1)C2)c1nn2cccnc2c1Cl	2%	26%	-2%	-1%	12%	5%
Cc1ccc(Sc2ccc(/C=C3/C(=O)NN(c4ccccc4)C3=O)o2)cc1	-13%	x	-10%	-1%	23%	8%
COc1ccc(S(=O)(=O)Nc2ccc(Cl)cn2)c(C)c1C	0%	-48%	3%	-2%	u	-7%
Cc1ccc(N(C(=O)c2snc(C(N)=O)c2N)C(C(=O)NCC2CCCO2)c2ccc(C)o2)c(C)c1 (centres undefined)	-1%	x	5%	2%	-6%	-6%
Cc1ccc(-c2nc(Nc3ccccc3)n[nH]2)cc1	1.7µM*	3.5µM*	0.71µM*	0.89µM*	u	0.65µM*
CCOc1ccc2[nH]c(=O)c(C(c3nnnn3CC3CCCO3)N3CCc4ccccc4C3)cc2c1 (centres undefined)	-2%	35%	-5%	-1%	-30%	-1%
O=C(Nc1nc2ccc([N+](=O)[O-])cc2s1)C1CCCO1 (centres undefined)	15µM*	u	2.2µM*	u	u	u
Oc1nc(Nc2ccc(Cl)cc2Cl)sc1/C=C1\C=Nc2ccccc21	-10%	3.2µM*	-6%	1%	9%	-3%
O=C(CCN1C(=O)/C(=C/C=C/c2ccccc2)SC1=S)Nc1ccccn1	24µM*	x	5%	0%	u	17%
Brc1ccc(-c2nc3ccccn3c2Nc2ccc3c(c2)OCCO3)o1	13µM*	u	x	x	x	x
